Experimental data reported in article PMC7862700, “An all-to-all approach to the identification of sequence-specific readers for epigenetic DNA modifications on cytosine”.

Legend:
Experiment in all cases: DAPPL (digital affinity profiling via proximity ligation, sequencing); 10 mM Tris-HCl pH 7.5, 50 mM NaCl, 1 mM DTT, 4% glycerol, room temperature, 30 min; GST-TFs on glutathione beads, 16-mer random dsDNA library, 0.1% formaldehyde crosslink after washing; high values mean tight binding
FLI1 = biological target: T1, FLI1 (Homo sapiens, UniProt Q01543 1-452); conditions: protein: recombinant; tags: N-terminal GST; dsDNA, one strand shown
T1 sequence: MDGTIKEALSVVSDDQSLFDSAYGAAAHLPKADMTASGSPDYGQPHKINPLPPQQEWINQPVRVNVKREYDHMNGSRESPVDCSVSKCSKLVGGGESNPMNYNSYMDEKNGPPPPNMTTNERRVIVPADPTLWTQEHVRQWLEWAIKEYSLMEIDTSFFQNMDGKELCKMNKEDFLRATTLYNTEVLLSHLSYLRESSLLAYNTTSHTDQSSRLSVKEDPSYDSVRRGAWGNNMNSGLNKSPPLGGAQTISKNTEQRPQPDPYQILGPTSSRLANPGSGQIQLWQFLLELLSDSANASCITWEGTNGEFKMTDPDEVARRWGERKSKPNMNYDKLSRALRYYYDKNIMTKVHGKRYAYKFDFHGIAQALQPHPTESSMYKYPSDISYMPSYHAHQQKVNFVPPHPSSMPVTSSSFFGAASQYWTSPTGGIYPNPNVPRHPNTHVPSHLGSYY
Procedure, shortened: (§1)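 After expression in yeast as GST fusions, human transcription factors were bound to glutathione beads, DNA-barcoded and mixed with a tag-only sample. The pools were incubated with 200 nmole of a 16-mer random double-stranded DNA library in Tris/NaCl/DTT/glycerol buffer (30 min, room temperature), washed and crosslinked with 0.1% formaldehyde. Proximity ligation with BsaI/T4 ligase ran for 1 h at 37 °C, before PCR amplification and sequencing on an Illumina NextSeq500. Binding signal is a hexamer's read frequency for a factor divided by its frequency for the tag-only sample.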

ELK1 = biological target: T2, ELK1 (Homo sapiens, UniProt P19419 1-428); conditions: protein: recombinant; tags: N-terminal GST; dsDNA, one strand shown
T2 sequence: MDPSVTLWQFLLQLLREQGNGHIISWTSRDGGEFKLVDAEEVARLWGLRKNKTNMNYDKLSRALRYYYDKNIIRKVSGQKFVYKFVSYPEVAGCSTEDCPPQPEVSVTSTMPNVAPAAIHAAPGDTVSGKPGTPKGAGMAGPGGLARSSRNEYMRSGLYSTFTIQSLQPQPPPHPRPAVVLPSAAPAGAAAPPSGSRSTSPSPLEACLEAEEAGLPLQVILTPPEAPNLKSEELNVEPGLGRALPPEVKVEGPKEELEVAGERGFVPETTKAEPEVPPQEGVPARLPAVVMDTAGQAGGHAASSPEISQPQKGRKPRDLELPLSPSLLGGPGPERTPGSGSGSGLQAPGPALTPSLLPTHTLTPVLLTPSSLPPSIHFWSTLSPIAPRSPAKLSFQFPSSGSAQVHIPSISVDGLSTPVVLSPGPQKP
Procedure, shortened: as §1

GABPA = biological target: T3, GABPA (Homo sapiens, UniProt Q06546 1-454); conditions: protein: recombinant; tags: N-terminal GST; dsDNA, one strand shown
T3 sequence: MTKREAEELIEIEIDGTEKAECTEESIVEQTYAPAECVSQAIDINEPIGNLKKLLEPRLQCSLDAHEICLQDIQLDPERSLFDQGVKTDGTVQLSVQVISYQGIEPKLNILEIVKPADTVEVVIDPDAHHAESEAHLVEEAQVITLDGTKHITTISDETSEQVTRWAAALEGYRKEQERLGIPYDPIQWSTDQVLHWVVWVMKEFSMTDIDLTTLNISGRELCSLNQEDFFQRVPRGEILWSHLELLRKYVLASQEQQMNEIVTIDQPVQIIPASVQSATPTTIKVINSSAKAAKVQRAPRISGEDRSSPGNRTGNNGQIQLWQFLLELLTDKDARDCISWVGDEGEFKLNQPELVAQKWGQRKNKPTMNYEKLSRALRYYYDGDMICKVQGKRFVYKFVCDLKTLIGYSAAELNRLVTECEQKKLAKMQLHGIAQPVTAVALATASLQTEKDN
Procedure, shortened: as §1

ERG = biological target: T4, ERG (Homo sapiens, UniProt P11308 1-479); conditions: protein: recombinant; tags: N-terminal GST; dsDNA, one strand shown
T4 sequence: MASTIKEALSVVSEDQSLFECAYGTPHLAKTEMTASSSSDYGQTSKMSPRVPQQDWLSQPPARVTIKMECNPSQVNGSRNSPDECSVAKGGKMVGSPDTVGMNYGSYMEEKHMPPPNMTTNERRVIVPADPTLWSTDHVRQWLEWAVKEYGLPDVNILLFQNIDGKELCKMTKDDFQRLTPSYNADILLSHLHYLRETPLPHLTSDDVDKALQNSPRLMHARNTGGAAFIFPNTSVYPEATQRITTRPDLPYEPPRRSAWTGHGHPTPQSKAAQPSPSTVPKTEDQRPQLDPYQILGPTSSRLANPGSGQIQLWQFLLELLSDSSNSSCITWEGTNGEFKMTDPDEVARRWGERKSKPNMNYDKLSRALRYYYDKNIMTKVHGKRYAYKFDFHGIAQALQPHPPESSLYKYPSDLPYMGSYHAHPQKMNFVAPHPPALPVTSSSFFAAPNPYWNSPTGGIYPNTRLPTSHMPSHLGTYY
Procedure, shortened: as §1

ELF1 = ELF1 (Homo sapiens, UniProt P32519 1-619); conditions: protein: recombinant; tags: N-terminal GST; dsDNA, one strand shown
Procedure, shortened: as §1

EHF = biological target: T5, EHF (Homo sapiens, UniProt Q9NZC4 1-300); conditions: protein: recombinant; tags: N-terminal GST; dsDNA, one strand shown
T5 sequence: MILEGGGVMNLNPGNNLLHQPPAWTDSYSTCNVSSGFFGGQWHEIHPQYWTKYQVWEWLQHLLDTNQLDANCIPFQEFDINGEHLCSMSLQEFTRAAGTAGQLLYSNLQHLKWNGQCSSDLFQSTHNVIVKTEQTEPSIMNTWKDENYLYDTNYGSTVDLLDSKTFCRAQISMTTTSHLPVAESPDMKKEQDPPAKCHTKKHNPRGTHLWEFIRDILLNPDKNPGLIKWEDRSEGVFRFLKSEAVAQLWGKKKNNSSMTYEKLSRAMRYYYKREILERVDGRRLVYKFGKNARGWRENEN
Procedure, shortened: as §1

SPI1 = SPI1 (Homo sapiens, UniProt P17947 1-270); conditions: protein: recombinant; tags: N-terminal GST; dsDNA, one strand shown
Procedure, shortened: as §1

SPIB = SPIB (Homo sapiens, UniProt Q01892 1-262); conditions: protein: recombinant; tags: N-terminal GST; dsDNA, one strand shown
Procedure, shortened: as §1

ELK3 = biological target: T6, ELK3 (Homo sapiens, UniProt P41970 1-407); conditions: protein: recombinant; tags: N-terminal GST; dsDNA, one strand shown
T6 sequence: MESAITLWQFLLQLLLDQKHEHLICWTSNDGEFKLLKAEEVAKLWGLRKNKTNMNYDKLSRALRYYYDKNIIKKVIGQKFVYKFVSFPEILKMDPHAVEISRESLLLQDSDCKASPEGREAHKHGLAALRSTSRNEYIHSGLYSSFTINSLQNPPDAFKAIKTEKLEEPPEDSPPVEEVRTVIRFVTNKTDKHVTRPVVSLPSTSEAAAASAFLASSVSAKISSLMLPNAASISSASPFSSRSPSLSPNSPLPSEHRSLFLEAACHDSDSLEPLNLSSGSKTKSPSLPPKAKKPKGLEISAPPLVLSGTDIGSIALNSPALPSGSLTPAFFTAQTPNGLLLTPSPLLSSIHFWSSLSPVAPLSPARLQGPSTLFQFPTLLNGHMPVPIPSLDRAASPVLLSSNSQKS
Procedure, shortened: as §1

FEV = biological target: T7, FEV (Homo sapiens, UniProt Q99581 1-238); conditions: protein: recombinant; tags: N-terminal GST; dsDNA, one strand shown
T7 sequence: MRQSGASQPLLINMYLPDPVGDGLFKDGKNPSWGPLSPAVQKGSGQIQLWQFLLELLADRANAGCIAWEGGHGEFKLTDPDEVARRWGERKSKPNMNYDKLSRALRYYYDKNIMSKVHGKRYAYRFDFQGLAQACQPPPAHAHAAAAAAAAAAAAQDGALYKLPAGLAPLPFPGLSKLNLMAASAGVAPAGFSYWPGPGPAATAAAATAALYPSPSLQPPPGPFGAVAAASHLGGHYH
Procedure, shortened: as §1

ETV5 = ETV5 (Homo sapiens, UniProt P41161 1-510); conditions: protein: recombinant; tags: N-terminal GST; dsDNA, one strand shown
Procedure, shortened: as §1

HSF1 = HSF1 (Homo sapiens, UniProt Q00613 1-529); conditions: protein: recombinant; tags: N-terminal GST; chain copies: 3; dsDNA, one strand shown
Procedure, shortened: as §1

SPIC = biological target: T8, SPIC (Homo sapiens, UniProt Q8N5J4 1-248); conditions: protein: recombinant; tags: N-terminal GST; dsDNA, one strand shown
T8 sequence: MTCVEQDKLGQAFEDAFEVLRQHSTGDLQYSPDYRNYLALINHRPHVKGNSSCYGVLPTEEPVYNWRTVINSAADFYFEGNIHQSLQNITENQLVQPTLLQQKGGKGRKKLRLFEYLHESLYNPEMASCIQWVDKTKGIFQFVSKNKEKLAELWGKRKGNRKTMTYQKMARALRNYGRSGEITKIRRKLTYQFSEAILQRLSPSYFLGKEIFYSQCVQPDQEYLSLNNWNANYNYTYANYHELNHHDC
Procedure, shortened: as §1

ELF4 = ELF4 (Homo sapiens, UniProt Q99607 1-663); conditions: protein: recombinant; tags: N-terminal GST; dsDNA, one strand shown
Procedure, shortened: as §1

ELK4 = biological target: T9, ELK4 (Homo sapiens, UniProt P28324-2 1-405); conditions: protein: recombinant; tags: N-terminal GST; dsDNA, one strand shown
T9 sequence: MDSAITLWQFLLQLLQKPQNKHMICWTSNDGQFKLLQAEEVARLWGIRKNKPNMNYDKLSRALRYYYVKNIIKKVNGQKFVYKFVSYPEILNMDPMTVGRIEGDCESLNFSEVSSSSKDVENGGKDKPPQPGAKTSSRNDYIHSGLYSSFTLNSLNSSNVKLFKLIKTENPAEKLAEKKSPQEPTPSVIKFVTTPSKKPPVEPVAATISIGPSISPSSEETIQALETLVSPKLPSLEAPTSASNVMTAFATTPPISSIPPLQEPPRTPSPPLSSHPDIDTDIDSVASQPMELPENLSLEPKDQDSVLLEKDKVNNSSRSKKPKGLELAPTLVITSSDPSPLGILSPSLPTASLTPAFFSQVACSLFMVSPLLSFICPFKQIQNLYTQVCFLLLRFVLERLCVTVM
Procedure, shortened: as §1

ETV2 = biological target: T10, ETV2 (Homo sapiens, UniProt O00321 1-342); conditions: protein: recombinant; tags: N-terminal GST; dsDNA, one strand shown
T10 sequence: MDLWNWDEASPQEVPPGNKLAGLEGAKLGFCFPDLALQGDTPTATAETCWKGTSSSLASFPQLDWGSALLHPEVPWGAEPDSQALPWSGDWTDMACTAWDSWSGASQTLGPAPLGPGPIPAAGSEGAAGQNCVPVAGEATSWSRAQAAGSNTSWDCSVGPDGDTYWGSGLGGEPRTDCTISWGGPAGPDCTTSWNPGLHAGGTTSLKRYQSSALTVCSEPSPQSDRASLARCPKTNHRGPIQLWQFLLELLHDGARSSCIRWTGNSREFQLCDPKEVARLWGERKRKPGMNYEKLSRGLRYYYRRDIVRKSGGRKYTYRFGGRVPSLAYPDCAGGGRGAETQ
Procedure, shortened: as §1

ELF3 = biological target: T11, ELF3 (Homo sapiens, UniProt P78545 1-371); conditions: protein: recombinant; tags: N-terminal GST; dsDNA, one strand shown
T11 sequence: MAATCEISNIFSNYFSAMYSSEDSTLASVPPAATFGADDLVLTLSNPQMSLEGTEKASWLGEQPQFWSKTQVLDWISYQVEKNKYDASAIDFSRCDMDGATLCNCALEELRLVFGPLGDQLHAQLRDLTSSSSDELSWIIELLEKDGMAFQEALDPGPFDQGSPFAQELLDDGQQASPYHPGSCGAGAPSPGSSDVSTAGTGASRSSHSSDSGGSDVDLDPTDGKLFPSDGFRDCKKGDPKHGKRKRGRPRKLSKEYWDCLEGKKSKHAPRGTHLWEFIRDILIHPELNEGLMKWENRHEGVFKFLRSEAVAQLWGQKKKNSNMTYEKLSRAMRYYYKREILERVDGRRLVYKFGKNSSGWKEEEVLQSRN
Procedure, shortened: as §1

CRX = CRX (Homo sapiens, UniProt O43186 1-299); conditions: protein: recombinant; tags: N-terminal GST; dsDNA, one strand shown
Procedure, shortened: as §1

ETV1 = ETV1 (Homo sapiens, UniProt P50549 1-477); conditions: protein: recombinant; tags: N-terminal GST; dsDNA, one strand shown
Procedure, shortened: as §1

Chain of ETV5 (P41161 whole entry): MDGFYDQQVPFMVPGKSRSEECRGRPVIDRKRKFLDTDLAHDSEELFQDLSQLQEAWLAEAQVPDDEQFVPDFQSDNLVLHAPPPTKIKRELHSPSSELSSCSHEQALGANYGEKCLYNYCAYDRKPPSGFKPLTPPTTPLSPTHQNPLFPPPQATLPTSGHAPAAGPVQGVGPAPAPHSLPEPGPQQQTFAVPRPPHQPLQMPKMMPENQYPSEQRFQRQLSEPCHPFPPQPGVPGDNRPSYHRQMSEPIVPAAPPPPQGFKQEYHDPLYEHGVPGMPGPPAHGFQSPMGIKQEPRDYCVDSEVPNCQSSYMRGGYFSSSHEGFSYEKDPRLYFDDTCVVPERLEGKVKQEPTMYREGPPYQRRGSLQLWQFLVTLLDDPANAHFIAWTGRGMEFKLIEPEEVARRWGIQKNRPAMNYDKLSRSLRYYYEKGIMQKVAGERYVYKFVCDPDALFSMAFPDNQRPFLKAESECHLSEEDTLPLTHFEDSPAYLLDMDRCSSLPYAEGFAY
Chain of CRX (O43186 whole entry): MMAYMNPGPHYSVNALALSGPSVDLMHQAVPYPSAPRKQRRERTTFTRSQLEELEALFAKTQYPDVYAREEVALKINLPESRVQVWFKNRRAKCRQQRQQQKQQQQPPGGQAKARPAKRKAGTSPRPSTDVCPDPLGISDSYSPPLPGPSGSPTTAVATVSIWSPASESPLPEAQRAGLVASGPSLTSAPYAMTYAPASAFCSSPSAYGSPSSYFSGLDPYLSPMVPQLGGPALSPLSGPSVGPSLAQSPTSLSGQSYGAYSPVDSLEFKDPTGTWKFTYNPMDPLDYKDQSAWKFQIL
Chain of ELF1 (P32519 whole entry): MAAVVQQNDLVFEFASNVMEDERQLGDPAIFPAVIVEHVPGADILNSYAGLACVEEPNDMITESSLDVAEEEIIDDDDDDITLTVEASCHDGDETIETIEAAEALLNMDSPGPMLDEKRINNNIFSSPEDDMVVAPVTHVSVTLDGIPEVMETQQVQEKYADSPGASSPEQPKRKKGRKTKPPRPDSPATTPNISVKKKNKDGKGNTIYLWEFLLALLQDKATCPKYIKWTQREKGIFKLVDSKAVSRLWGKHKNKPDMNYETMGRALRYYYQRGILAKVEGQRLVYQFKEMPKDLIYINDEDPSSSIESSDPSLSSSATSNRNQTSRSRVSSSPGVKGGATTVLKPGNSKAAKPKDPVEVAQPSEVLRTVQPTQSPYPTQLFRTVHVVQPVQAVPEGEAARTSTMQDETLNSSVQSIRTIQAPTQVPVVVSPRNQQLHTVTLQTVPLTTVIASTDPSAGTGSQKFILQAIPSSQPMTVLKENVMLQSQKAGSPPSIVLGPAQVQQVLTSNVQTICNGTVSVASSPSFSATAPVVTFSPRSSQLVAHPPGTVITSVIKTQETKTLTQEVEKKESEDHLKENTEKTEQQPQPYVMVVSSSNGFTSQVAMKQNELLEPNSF
Chain of SPIB (Q01892 whole entry): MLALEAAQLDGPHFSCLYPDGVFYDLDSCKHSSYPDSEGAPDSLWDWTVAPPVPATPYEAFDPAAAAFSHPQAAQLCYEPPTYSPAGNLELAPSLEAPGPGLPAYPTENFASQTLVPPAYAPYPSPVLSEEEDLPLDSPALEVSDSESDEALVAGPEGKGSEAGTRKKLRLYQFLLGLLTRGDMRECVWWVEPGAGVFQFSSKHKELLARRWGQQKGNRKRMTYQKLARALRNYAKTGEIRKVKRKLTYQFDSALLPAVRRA
Chain of HSF1 (Q00613 whole entry): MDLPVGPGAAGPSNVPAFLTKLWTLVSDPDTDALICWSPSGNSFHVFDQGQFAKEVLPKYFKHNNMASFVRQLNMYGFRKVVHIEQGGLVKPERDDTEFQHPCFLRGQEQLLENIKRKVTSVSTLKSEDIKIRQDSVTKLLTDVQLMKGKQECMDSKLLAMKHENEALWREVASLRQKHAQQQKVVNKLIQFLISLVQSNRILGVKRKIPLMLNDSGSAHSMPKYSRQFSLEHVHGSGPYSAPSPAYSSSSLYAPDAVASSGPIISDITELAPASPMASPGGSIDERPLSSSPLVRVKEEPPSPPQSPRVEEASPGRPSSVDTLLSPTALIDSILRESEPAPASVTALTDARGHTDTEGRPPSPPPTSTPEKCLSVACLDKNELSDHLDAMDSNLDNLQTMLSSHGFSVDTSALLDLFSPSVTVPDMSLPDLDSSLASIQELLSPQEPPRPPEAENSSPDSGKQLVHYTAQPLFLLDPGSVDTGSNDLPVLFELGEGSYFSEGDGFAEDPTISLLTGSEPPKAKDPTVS
Chain of ELF4 (Q99607 whole entry): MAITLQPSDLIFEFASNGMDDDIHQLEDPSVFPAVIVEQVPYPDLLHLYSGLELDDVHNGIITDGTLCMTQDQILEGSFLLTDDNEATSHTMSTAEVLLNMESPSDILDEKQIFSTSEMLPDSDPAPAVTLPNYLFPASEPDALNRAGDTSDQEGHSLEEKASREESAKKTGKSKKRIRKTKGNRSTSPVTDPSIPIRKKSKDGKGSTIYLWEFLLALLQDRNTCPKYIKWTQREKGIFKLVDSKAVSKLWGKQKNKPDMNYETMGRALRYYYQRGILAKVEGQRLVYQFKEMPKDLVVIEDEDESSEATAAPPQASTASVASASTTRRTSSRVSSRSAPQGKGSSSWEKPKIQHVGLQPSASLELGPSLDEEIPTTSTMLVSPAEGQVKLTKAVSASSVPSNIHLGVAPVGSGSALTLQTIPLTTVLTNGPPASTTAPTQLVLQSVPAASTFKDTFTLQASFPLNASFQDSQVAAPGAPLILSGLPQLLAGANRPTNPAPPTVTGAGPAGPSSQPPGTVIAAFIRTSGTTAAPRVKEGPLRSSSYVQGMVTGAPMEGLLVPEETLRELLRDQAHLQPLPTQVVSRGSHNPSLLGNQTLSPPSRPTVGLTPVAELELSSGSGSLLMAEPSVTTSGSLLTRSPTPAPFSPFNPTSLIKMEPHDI
Chain of ETV1 (P50549 whole entry): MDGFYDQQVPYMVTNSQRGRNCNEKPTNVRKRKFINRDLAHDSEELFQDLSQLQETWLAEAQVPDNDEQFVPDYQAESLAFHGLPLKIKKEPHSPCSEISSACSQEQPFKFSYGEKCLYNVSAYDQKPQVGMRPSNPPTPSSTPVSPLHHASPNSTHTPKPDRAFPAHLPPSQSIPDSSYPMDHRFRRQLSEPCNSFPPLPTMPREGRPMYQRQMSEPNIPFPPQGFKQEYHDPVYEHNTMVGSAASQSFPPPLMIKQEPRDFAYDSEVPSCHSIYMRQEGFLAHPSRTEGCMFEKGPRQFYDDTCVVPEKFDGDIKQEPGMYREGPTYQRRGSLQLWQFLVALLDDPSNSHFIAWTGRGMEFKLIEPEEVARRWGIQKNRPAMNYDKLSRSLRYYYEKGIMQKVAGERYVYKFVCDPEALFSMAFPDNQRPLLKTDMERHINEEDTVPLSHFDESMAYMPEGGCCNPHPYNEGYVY

## TGACCT
FLI1
  binding signal: 1.75 fold enrichment (6-mer frequency, TF over GST control)
ELK1
  binding signal: 1.82 fold enrichment (6-mer frequency, TF over GST control)
GABPA
  binding signal: 1.81 fold enrichment (6-mer frequency, TF over GST control)
ERG
  binding signal: 1.73 fold enrichment (6-mer frequency, TF over GST control)
ELF1
  binding signal: 1.84 fold enrichment (6-mer frequency, TF over GST control)
EHF
  binding signal: 1.86 fold enrichment (6-mer frequency, TF over GST control)
SPI1
  binding signal: 1.7 fold enrichment (6-mer frequency, TF over GST control)
SPIB
  binding signal: 1.56 fold enrichment (6-mer frequency, TF over GST control)
ELK3
  binding signal: 1.6 fold enrichment (6-mer frequency, TF over GST control)
FEV
  binding signal: 1.69 fold enrichment (6-mer frequency, TF over GST control)
ETV5
  binding signal: 1.68 fold enrichment (6-mer frequency, TF over GST control)
HSF1
  binding signal: 1.5 fold enrichment (6-mer frequency, TF over GST control)
SPIC
  binding signal: 1.79 fold enrichment (6-mer frequency, TF over GST control)
ELF4
  binding signal: 1.82 fold enrichment (6-mer frequency, TF over GST control)
ELK4
  binding signal: 1.74 fold enrichment (6-mer frequency, TF over GST control)
ETV2
  binding signal: 1.65 fold enrichment (6-mer frequency, TF over GST control)
ELF3
  binding signal: 1.68 fold enrichment (6-mer frequency, TF over GST control)
CRX
  binding signal: 1.36 fold enrichment (6-mer frequency, TF over GST control)
ETV1
  binding signal: 1.88 fold enrichment (6-mer frequency, TF over GST control)
